This note sets out measurements from PubChem BioAssay (NCI).

The structures appear in SMILES notation. The panel holds about 83,000 compounds, 20% with a hit somewhere; the sample as a whole holds those more often.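 Step 1: grow cells in 96-well plates. Step 2: add test compound at a single concentration. Step 3: incubate 48 h. Step 4: record percent growth.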 A number with no mark means an inactive call. Activity calls are given as the source filed them. How the source made its calls: active means growth percent below 10; inactive means the rest.

This assay has as its system K-562 leukemia. Put plainly: NCI-60 one-dose screen, 48 h (100 = growth as untreated, 0 = no growth, -100 = all killed). Conditions: 10 µM unless noted.
Consider `O=C(Nc1cccc2ccccc12)c1cc2ccccc2cc1O`, for which the growth was 14.7%.

Turning to `COc1cc2c(O)n(CCCN3CCOCC3)c3c4cnc5cccc(c(=O)c3c2cc1OC)c54`, the growth was 40.7%.

As to `C#CCNC(=O)CC[C@@H](C)[C@H]1CC[C@H]2[C@@H]3CC[C@@H]4CC(=O)CC[C@]4(C)[C@H]3CC[C@]12C`, the growth was 4.55% [100 µM] (active).

Turning to `COc1ccc(NC(=O)Nc2ccc(-c3cccnc3)cc2N2CCC(CO)CC2)cc1`, the growth is 24.8%.

Consider `CC1(C(=O)O)CCC(N)(C(=O)O)C1(C)C` (configuration not stated), for which the growth is 107%.

Turning to `COc1ncc(-c2ccc3nccc(C#CCCCCC(=O)NO)c3c2)cc1NS(=O)(=O)c1ccc(F)cc1F`, the growth was 17.3%.

As to `O=C(O)CC1CCCCC1c1ccccc1` (configuration not stated), the growth is 109%.

Turning to `CC(C)=CC/C=C(/C)[C@H]1CC[C@]2(C)[C@@H]1CC[C@@H]1[C@@]3(C)CCC(=O)NC(C)(C)[C@@H]3CC[C@]12C`, the growth is 6.71% [100 µM] (active).

On to `Cc1nc(Cl)c2c(n1)N(C)c1ccc(Cl)cc1C(C)C2` (configuration not stated), for which the growth is 77.3%.

On to `Cc1ccc(N)c(O)c1`, for which the growth was 94.3%.

On to `Nc1ccc(Cl)c([N+](=O)[O-])c1`, for which the growth is 84.6%.

Consider `O=[N+]([O-])c1cccc(N=NNc2cccc([N+](=O)[O-])c2)c1`, for which the growth is 103%.

`C=C(C)[C@@H]1CC[C@]2(C)[C@H](CC[C@@H]3[C@@H]([C@@](C)(O)CCC=C(C)C)CC[C@]32C)[C@@]1(C)CCC(=O)N1CCN(C)CC1`: the growth is 1.77% [100 µM] (active).

Regarding `Cn1cc(-c2noc(C(=O)c3cn(C)c4ncc(Br)cc34)n2)c2ccccc21`, the growth was 102%.

With `COc1cc(NCc2ccccc2O)c2ncccc2c1`, the growth was 97.3%.

Regarding `Cc1ccc(C2=C/C(=C/c3ccc(Br)cc3)C(=O)N2CCc2ccc(S(N)(=O)=O)cc2)cc1`, the growth is 88.6%.

In the case of `Nc1nc(Nc2ccccc2)c2ncn(Cc3ccc4c(c3)OCO4)c2n1`, the growth was 15.7%.

In the case of `O=C(CCCSc1nc(-c2ccccc2)cc(-c2ccccc2)n1)NO`, the growth was 6.51% (active).

Consider `FC(F)(F)c1ccc2c(c1)Sc1ccccc1N2`, for which the growth was 93.6%.

With `O=C1NC(=O)C(Cc2ccccc2)(Cc2ccccc2)N1`, the growth was 108%.

On to `C=C(C)[C@@H]1CC[C@]2(C(=O)N3CCN(C)CC3)CC[C@]3(C)[C@H](CC[C@@H]4[C@@]5(C)C/C(=C/c6ccncc6)[C@H](O)C(C)(C)[C@@H]5CC[C@]43C)[C@@H]12`, for which the growth was -13.4% [100 µM] (active).

With `C[C@@H](NC(=O)[C@@H](CC(=O)N1CCC(N2CCCCC2)CC1)N1C(=O)[C@@H](N2C(=O)OC[C@@H]2c2ccccc2)[C@H]1/C=C/c1cccc(Cl)c1)c1ccccc1`, the growth is -8.32% (active).

Take `N#C/C(=C(/O)CCCO)c1nc2ccccc2c(=O)[nH]1`: the growth was 102%.

In the case of `Cn1cc(-c2nnc(-c3cn(C)c4ncc(Br)cc34)s2)c2cc(Br)ccc21`, the growth is 97.8%.

In the case of `CC1(C)CC[C@]2(C(=O)OC(=O)[C@]34CCC(C)(C)C[C@@H]3C3=CC[C@@H]5[C@@]6(C)CCC(=O)C(C)(C)[C@@H]6CC[C@@]5(C)[C@]3(C)CC4)CC[C@]3(C)C(=CC[C@@H]4[C@@]5(C)CCC(=O)C(C)(C)[C@@H]5CC[C@]43C)[C@H]2C1`, the growth was 36.4% [100 µM].

In the case of `Cn1cc(-c2noc(-c3cn(C)c4ncc(Br)cc34)n2)c2cc(Cl)ccc21`, the growth is 66.3%.

With `CCc1cccc(Cl)c1`, the growth was 114%.

Take `c1cc2ccc3cc2cc1CNCCN1CCNCc2ccc4ccc(cc4c2)CNCCN(CCNC3)CCNCc2ccc3ccc(cc3c2)CNCC1`: the growth was 12.6%.

For the compound `COc1ccc(-c2cc(-c3ccccc3)nc(NCCNc3ccnc4cc(Cl)ccc34)n2)cc1`, the growth is -47.1% (active).

On to `O=C(N/N=C\c1cc(Cl)ccc1O)N/N=C/c1cc(Cl)ccc1O`, for which the growth is 18.4%.

In the case of `O=C1Nc2ccccc2/C1=C/C(=O)c1ccc(N2CCCCC2)cc1`, the growth was 68.2%.

For the compound `O=c1c2c3c(sc2n2cnnc2n1Cc1ccccc1)CCCC3`, the growth was 69.9%.

On to `Cn1c(=O)c(C#N)c(-c2ccco2)n2c(S(=O)(=O)Cc3ccccc3)nnc12`, for which the growth was 100%.

With `CCCCCn1sc(=O)n(Cc2ccc(CNC(=O)OCc3ccc4cccc(O)c4n3)cc2)c1=O`, the growth was 3.39% (active).

Take `O=C(N/N=C/c1ccc([N+](=O)[O-])cc1)c1ccc(Br)o1`: the growth is 114%.

Regarding `C=C(C)[C@@H]1CC[C@]2(COCCC#N)CC[C@]3(C)[C@H](CC[C@@H]4[C@@](C)(CCCNCCC#N)[C@H](C(=C)C)CC[C@]43C)[C@@H]12`, the growth was 7.57% [100 µM] (active).

Regarding `C=C(C)[C@@H]1CC[C@]2(C(=O)OC)CC[C@]3(C)[C@H](CC[C@@H]4[C@@]5(C)CC/C(=N\OCCC(=NCCC#N)NOCCC#N)C(C)(C)[C@@H]5CC[C@]43C)[C@@H]12`, the growth was 5.42% [100 µM] (active).
